Only some compounds are listed: those with a hit (about 11% of all), similar ones and a draw of the others.
Coupling enz: inhibits coupling enzyme system, counter-screen for aldolase hits; coupling enzyme system counterscreen, AmpLite Red fluorescence; activity change, negative = inhibition, % at 58.2 µM, hits read low; 290,000 compounds, 0.67% hits; AID 2472; in the data active = activity change below about -30%
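Final compound at 57.5 uM, incubated 10 min at RT with coupling enzyme reagent (glyceraldehyde-3-phosphate), then 20 min with substrate and AmpLite Red detection. Fluorescence read at 525/598 nm; tests interference with the coupling assay, not aldolase inhibition.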
Sfp inh: inhibitors of Bacillus subtilis Sfp phosphopantetheinyl transferase. Q9F4F7. Biochemical Sfp PPTase activity, qHTS. Potency, µM, actives largely listed as inhibitors. 310,000 compounds, 3.5% hits. AID 1490;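 also: the enzyme is Sfp with the accession as filed and its product quenches rhodamine fluorescence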
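Reaction rates are the 30-min fluorescence difference (ex 525, em 598 nm) in wells containing 15 nM Sfp, 5 uM rhodamine-CoA and 12.5 uM BHQ-2-YbbR at pH 7.6 with 10 mM MgCl2.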
Tau fluor cs: counter-screen for tau fibril formation inhibitors | tau K18 P301L Alexa594 fluorescence, heparin fibrillization | 280,000 compounds, 0.93% hits | Potency, µM (titrated, usually from 57.7 µM); also: nearly all actives have a fitted effect of over 55% in size
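Human tau K18 P301L (15 uM unlabeled, 0.24 uM Alexa 594-labeled) in 100 mM sodium acetate pH 7 with 20 uM heparin, 6 hr at 37 C. ThT 30 uM added, 1 hr ambient; Alexa 594 FP and total fluorescence read at 555/632 nm.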
Tau fibril FP: tau fibrillization inhibition (FP) | P10636 | K18 P301L tau heparin fibrillization, Alexa594 FP, 6 h | Potency, µM (series often up to 57.7 µM), actives largely listed as inhibitors | 280,000 compounds, 0.39% hits | AID 1468; also: nearly all actives have a fitted effect of over 55% in size
Target sequence (P10636 561-689 P618L limits assumed): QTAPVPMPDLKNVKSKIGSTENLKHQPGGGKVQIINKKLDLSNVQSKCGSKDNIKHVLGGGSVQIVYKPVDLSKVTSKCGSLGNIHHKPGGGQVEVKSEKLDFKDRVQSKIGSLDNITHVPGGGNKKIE
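FP of Alexa 594-tau after heparin (20 uM) induction. Substrate: human K18 P301L, 15 uM unlabeled, 0.24 uM labeled. Buffer 100 mM sodium acetate pH 7. 6 hr, 37 C.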
Tau fibril ThT: tau fibrillization inhibition (ThT binding); P10636; recombinant tau K18 P301L, heparin-induced fibrillization, ThT fluorescence; Potency, µM (doses to about 57.4 µM), actives largely listed as inhibitors; 270,000 compounds, 2.1% hits; AID 1460; also: nearly all actives have a fitted effect of over 55% in size
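Fibril formation assay: tau K18 P301L at 15 uM with trace Alexa 594 label, heparin inducer 20 uM, pH 7 sodium acetate buffer, 37 C for 6 hr; endpoint ThT signal.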
G9a block: blocks human histone lysine methyltransferase G9a; Q96KQ7; G9a H3K9 monomethylation, AlphaScreen, 2 h; Potency, µM (doses to about 102 µM), most hits filed as inhibitors; 350,000 compounds, 8.8% hits; AID 504332; also: nearly all actives have a fitted effect of over 75% in size
Target sequence (Q96KQ7 913-1193 limits assumed): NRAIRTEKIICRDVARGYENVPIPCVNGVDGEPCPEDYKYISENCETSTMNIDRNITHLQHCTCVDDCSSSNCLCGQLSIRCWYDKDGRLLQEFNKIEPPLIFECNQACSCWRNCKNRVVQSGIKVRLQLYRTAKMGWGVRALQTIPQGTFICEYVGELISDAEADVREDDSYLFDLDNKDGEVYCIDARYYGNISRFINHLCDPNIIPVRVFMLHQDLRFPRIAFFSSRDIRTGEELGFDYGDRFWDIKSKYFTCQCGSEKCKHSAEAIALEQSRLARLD
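Enzyme 20 nM + cpd, 15 min RT; add b-H3K9 pep 500 nM / SAM 20 uM; 2 h RT; anti-H3K9me1 Ab 0.5 ug/mL + SA donor / anti-rabbit acceptor beads 20 ug/mL each, 10 min; AlphaScreen read.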
A number is an active result; [ ] = dose if it differs, or a comment. Unless noted, calls follow the shape of the dose curve; as a rule, active = well fitted curve in the direction sought with a large enough effect; inconclusive = small, poorly fitted or top-dose-only effect, or another doubt; inactive = no such curve, though single readings can be large; an effect the other way counts as inactive or inconclusive.

What do the screens show for `Cc1c(Br)c([N+](=O)[O-])nn1CC(=O)Nc1cccc2nonc12`?
Coupling enz: inactive; Sfp inh: inactive; Tau fluor cs: inactive; Tau fibril FP: inactive; Tau fibril ThT: inconclusive; G9a block: inconclusive

What do the screens show for `OC(CNC1CCCCCC1)COc1cccc2ccccc12` (stereo not given)?
Coupling enz: inactive; Sfp inh: inactive; G9a block: 45µM

How did CC1(C)Cc2c(sc3nnn(Cc4ccccc4)c(=O)c23)CO1 do in these assays?
Coupling enz: inactive; Sfp inh: inactive; Tau fluor cs: inactive; Tau fibril FP: inactive; Tau fibril ThT: inactive; G9a block: 13µM

How did CCOC(=O)c1[nH]c2ccccc2c1NC(=S)Nc1cc(C)ccc1C do in these assays?
Coupling enz: inactive; Sfp inh: 40µM; Tau fluor cs: inconclusive; Tau fibril FP: inactive; Tau fibril ThT: inconclusive; G9a block: 45µM

Results for COc1cccc(NC(=O)Cn2c(=O)n(C)c(=O)c3sc4c(c32)COC(C)(C)C4)c1 ?
Sfp inh: inactive

How did COc1ccc(Nc2ncnc3sc(-c4ccccc4)cc23)cc1 do in these assays?
Coupling enz: inactive; Sfp inh: inactive; Tau fluor cs: 7.94µM[quencher]; Tau fibril FP: inconclusive; Tau fibril ThT: inconclusive; G9a block: inactive[12.7 µM]

Results for Cc1ccc(N2CC(C(=O)Nc3ccc(N4CCOCC4)cc3)CC2=O)cc1C (stereo not given) ?
Coupling enz: inactive; Sfp inh: inactive; G9a block: inactive

Results for COc1ccc2nc(NC(=S)N(C)C)sc2c1 ?
Coupling enz: inactive; Sfp inh: inconclusive; Tau fluor cs: inconclusive; Tau fibril FP: inconclusive; Tau fibril ThT: inconclusive; G9a block: 1.4µM

What do the screens show for `COc1ccc2c(Cl)c(C(=O)N/N=C/c3c(C)[nH]c4ccccc34)sc2c1`?
Coupling enz: inactive; Sfp inh: inconclusive; Tau fluor cs: 11.2µM[quencher]; Tau fibril FP: inactive; Tau fibril ThT: 4.47µM; G9a block: inactive

Results for CCOC(=O)c1c[nH]c2cc(OCC(C)C)c(OCC(C)C)cc2c1=O ?
Sfp inh: inactive; G9a block: inactive[12.7 µM]

Results for Cc1ccc(-c2nc(N)s[n+]2-c2ccccc2)cc1 ?
Coupling enz: inactive; Sfp inh: inconclusive; Tau fluor cs: inactive; Tau fibril FP: inactive; Tau fibril ThT: inactive; G9a block: 5.01µM

Results for COc1ccc(-c2nc(-c3ccccc3)c(-c3ccc(O)cc3)[nH]2)cc1 ?
Tau fluor cs: 14µM[quencher]; Tau fibril FP: inconclusive; Tau fibril ThT: inconclusive; G9a block: inconclusive

What do the screens show for `CCOc1ccc(CCNC(=O)c2ccc(Cl)c(S(=O)(=O)N3CCOCC3)c2)cc1OCC`?
G9a block: 56µM

Results for Cc1ccc(-c2noc(C3CCCN(C(=O)c4ccccc4Br)C3)n2)o1 (stereo not given) ?
Coupling enz: inactive; Sfp inh: inactive; G9a block: 25µM

Results for O=C(O)CCCN1C(=O)C2C3CC(C2C1=O)C1C(c2ccccc2)c2sc(=O)[nH]c2SC31 (stereo not given) ?
Coupling enz: inactive; Sfp inh: inconclusive; Tau fluor cs: inactive; Tau fibril FP: inactive; Tau fibril ThT: inconclusive; G9a block: inconclusive

How did CCOc1ccccc1C(=O)NCC(=O)NCC(C)(C)N1CCOCC1 do in these assays?
G9a block: inactive[12.7 µM]

What do the screens show for `Nc1nonc1-n1nnc(C(=O)N/N=C/c2ccc(Cl)cc2Cl)c1CN1CCCCC1`?
Coupling enz: inactive; Sfp inh: inactive; G9a block: 35µM

How did CC1CN(c2ccc([N+](=O)[O-])cc2C#N)CC(C)O1 (stereo not given) do in these assays?
Coupling enz: inactive; Sfp inh: inactive; Tau fluor cs: inactive; Tau fibril FP: inactive; Tau fibril ThT: inactive; G9a block: inactive

How did COc1cc(/C=N/NC(=O)/C(=C\c2ccc([N+](=O)[O-])cc2)NC(=O)c2ccccc2)cc(OC)c1O do in these assays?
Coupling enz: inactive; Sfp inh: inactive; Tau fluor cs: inconclusive; Tau fibril FP: inactive; Tau fibril ThT: 28µM; G9a block: 45µM

Assay outcomes (PubChem)
